Compound activity from PubChem.
Rows were chosen to be rich in hits. Some 2.4% of all compounds tested hit in one or more screens of this group.
MEKK2mut PB1 HTS: MEK5 binding signal on mutant MEKK2 PB1, primary screen, biochemical, multiplex bead flow cytometry, Alexa488-MEK5; percent response, % at 10 µM; Alexa488-MEK5 binding to MEKK2 mutant; hit rate 0.35% among 290,000; in the data active = percent response above about 24%, passing the limit was not always enough
MEKK3 PB1 HTS: modulators of MEKK3-MEK5 PB1 binding, primary screen, biochemical, wildtype MEKK3, multiplex bead flow cytometry, Alexa488-MEK5. AID 1529, 2009. binding response (% of control), % at 10 µM. bead-based flow cytometry, Alexa488-MEK5 binding to MEKK3; actives lie on both sides; 0 = blocked by unlabeled MEK5, 100 = vehicle. Mitogen-activated protein kinase kinase kinase 3 (Homo sapiens), Q99759. hit rate 1.4% among 290,000;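 active = binding response more than 3 SD above or below the average of its plate-row segment, actives on both sides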;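 note: Alexa488 bead fluorescence after subtracting the streptavidin-only scavenger bead signal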
Target sequence (Q99759 whole entry, looked up): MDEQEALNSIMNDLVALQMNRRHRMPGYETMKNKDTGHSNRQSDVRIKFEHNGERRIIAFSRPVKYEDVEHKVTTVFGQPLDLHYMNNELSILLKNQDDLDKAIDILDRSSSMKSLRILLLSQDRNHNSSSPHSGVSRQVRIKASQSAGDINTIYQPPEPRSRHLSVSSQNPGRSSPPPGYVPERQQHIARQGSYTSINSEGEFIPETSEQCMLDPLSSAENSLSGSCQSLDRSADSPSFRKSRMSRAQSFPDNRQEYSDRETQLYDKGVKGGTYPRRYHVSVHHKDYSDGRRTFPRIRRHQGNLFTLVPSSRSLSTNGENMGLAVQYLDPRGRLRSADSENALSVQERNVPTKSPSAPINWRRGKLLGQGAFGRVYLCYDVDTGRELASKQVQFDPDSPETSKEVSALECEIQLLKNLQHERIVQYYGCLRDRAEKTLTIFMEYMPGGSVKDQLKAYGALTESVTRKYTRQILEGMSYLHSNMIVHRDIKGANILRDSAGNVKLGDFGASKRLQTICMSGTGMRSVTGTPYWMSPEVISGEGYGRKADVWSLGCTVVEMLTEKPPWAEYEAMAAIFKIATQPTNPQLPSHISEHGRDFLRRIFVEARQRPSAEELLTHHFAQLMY
Arbovirus anti: antivirals against arbovirus infection, primary screen, cell-based, full library, 10K replicate subset; arbovirus infection cell-based antiviral screen; inhibition, % at 10 µM; hit rate 0.37% among 200,000; AID 1251, 2008; in the data active = inhibition above about 30%
MEKK2 WT-MEK5: modulators of MEK5 binding to wildtype MEKK2, primary screen, biochemical, multiplex bead flow cytometry, Alexa488-MEK5. hit rate 1.1% among 290,000. Mitogen-activated protein kinase kinase kinase 2 (Homo sapiens), Q9Y2U5. binding response (% of control), % at 10 µM. Alexa488-MEK5 binding to MEKK2 WT; actives lie on both sides; in the data active = binding response below about 67% or above about 130%
Pf gametocyte: late stage P. falciparum gametocyte viability inhibitors, primary screen, ATP luminescence, HTS. P. falciparum stage V gametocytes, 24 h. inhibition, % at 10.9 µM. hit rate 0.065% among 150,000;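 active = inhibition above the mean plus 3 SD of compounds within the control limits, set per campaign, cut at about 38% in these data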
MEKK2wt confirm: modulators of MEK5 binding to wildtype MEKK2, confirmation, biochemical, single concentration, multiplex bead flow cytometry; hit rate 2.4% among 5,900; binding response (% of control), % at 10 µM; Alexa488-MEK5 binding to MEKK2 WT; actives lie on both sides; shares compounds with MEKK3 PB1 HTS; in the data active = binding response below about 16% or above about 210%; inactive = in between
MEKK2mut confirm: mutant MEKK2 PB1-MEK5 binding signal retest – biochemical, single concentration, multiplex bead flow cytometry, confirmation | AID 1893, 2009 | hit rate 2% among 5,900 | percent response, % at 10 µM | shares compounds with MEKK3 PB1 HTS | Alexa488-MEK5 binding to MEKK2 mutant; in the data active = percent response mostly above about 71%, no sharp cut-off; inactive = mostly below about 38%;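 note: higher means compound restores mutant binding toward wildtype level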
MEKK3 confirm: MEKK3 wild-type PB1 binding to MEK5, inhibitors, confirmation, biochemical, bead multiplex flow cytometry, single concentration, wildtype | shares compounds with MEKK3 PB1 HTS | Alexa488-MEK5 binding to MEKK3; hits give low values | binding response (% of control), % at 10 µM | hit rate 1.8% among 5,900;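 active = binding response below 72% of control, or above a set upper limit, though filed actives all read lower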;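 note: lower values mean stronger disruption of MEK5 binding to MEKK3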
Each line names hits and unclear results; the compound was inactive in the other large screens (follow-up assays come after a bar, where shown); [ ] = another dose, or the depositor's remark.

Cc1c(Br)c(C(=O)NCc2cc3cc(Cl)ccc3[nH]2)nn1C	none (no result: Pf gametocyte)
COc1ccc(C)cc1NC(=O)C1CCN(S(=O)(=O)c2cccs2)CC1	none (no result: Arbovirus anti, Pf gametocyte)
COc1ccc2c(c1)nc(CN1CCN(CCO)CC1)n2C	MEKK2mut PB1 HTS 32 (no result: Arbovirus anti, Pf gametocyte) | MEKK2wt confirm inactive | MEKK2mut confirm inactive | MEKK3 confirm inactive
C=CCNC(=O)CSc1ncc2c(n1)-c1c(csc1SC)CC2	none (no result: Arbovirus anti)
COc1ccc(OCC(=O)Nc2ccc(N3CCN(Cc4ccccc4F)CC3)cc2)cc1	none (no result: Arbovirus anti, Pf gametocyte)
Cc1cc(C)cc(NC(=O)CSc2nc(N)c(NC(=O)c3ccc(Br)o3)c(=O)[nH]2)c1	none (no result: Arbovirus anti, Pf gametocyte)
COc1cc(/C=N\Nc2nc3ccccc3[nH]2)cc(OC)c1OC	none (no result: Pf gametocyte)
Cc1oc2ccc(O)cc2c1C(=O)OC(C)C	MEKK3 PB1 HTS 80[inhibitor] (no result: Pf gametocyte) | MEKK2wt confirm inactive | MEKK2mut confirm inactive | MEKK3 confirm inactive
COc1ccc(NC(=O)CC2C(=O)N(c3ccc(Cl)cc3)C(=S)N2CCc2ccccn2)cc1 (centres undefined)	MEKK3 PB1 HTS 130 | MEKK2wt confirm inactive | MEKK2mut confirm inactive | MEKK3 confirm inactive
Cc1cccc2sc(NC(=O)CN3C(=O)NC4(CCCC4)C3=O)nc12	none (no result: Arbovirus anti, Pf gametocyte)
Cn1nnnc1SCCNC(=O)C1CCC(=O)N(Cc2ccc(Cl)cc2)C1 (centres undefined)	none (no result: Arbovirus anti, Pf gametocyte)
COC(=O)CSc1nc(-c2ccccc2)cc(-c2ccco2)c1C#N	MEKK3 PB1 HTS 125 | MEKK2wt confirm inactive | MEKK2mut confirm inactive | MEKK3 confirm inactive
CN(C)CCOc1ccc(C(C)(C)c2ccccc2)cc1	none
CC(C)c1nn2c(N)c(/C=C3\C=Nc4ccccc43)c(=O)nc2s1	none (no result: Arbovirus anti)
O=C(Nc1ccc(-n2cccc2)cc1)C1CC1	none
COc1cccc(-n2c(SCC(=O)Nc3cc(C)on3)nc3ccccc3c2=O)c1	none
Cc1cccc2nc(CSc3nc4ccc([N+](=O)[O-])cc4[nH]3)cn12	MEKK3 PB1 HTS 151 | MEKK2wt confirm inactive | MEKK2mut confirm inactive | MEKK3 confirm inactive
CSc1ccc(CN(C)CC(=O)Nc2ccccc2Br)cc1	MEKK3 PB1 HTS 132 (no result: Pf gametocyte) | MEKK2wt confirm inactive | MEKK2mut confirm inactive | MEKK3 confirm inactive
O=C(CSc1ncnc2scc(-c3ccccc3)c12)Nc1ccc(C(=O)O)cc1	none (no result: Arbovirus anti)
Cc1ccc(Nc2nc(NCCCN3CCOCC3)nc(N)c2[N+](=O)[O-])cc1C	MEKK2 WT-MEK5 148 | MEKK2wt confirm inactive | MEKK2mut confirm inactive | MEKK3 confirm inactive
O=C(/C=C/c1cccs1)Nc1scc(-c2ccccc2)c1C(=O)O	Arbovirus anti 74
Cc1ccc2c(c1)c1c(n2CC(O)Cn2c(C)nc3ccccc32)/C(=N\O)CCC1 (centres undefined)	none (no result: Pf gametocyte)
CCSc1ncnc2sc(C)c(C)c12	MEKK3 PB1 HTS 53[inhibitor] | MEKK2wt confirm inactive | MEKK2mut confirm inactive | MEKK3 confirm inactive
